# Screening data as filed in PubChem.
# TDP1 cell noCPT: qHTS for Inhibitors of human tyrosyl-DNA phosphodiesterase 1 (TDP1): qHTS in cells in absence of CPT | hit rate 15% among 420,000 | DT40 Tdp1-/- hTDP1 cells, no CPT, ATP luminescence, 48 h | Potency, µM (top dose mostly 46.2 µM), without a hit: at the highest dose activity change, negative = growth inhibition, actives largely listed as inhibitors; further: potency means the concentration at half of the fitted maximal effect; nearly all actives have a fitted effect of over 55% in size
#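 Camptothecin absent (DMSO only). Human TDP1-complemented DT40 knockout cells, 400 cells/well, 37 °C for minimum 48 hr; ATP measured via CellTiter-Glo, 30 min dark incubation, luminescence.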
# HT1080-NT tox: kills 2HG-producing HT-1080-NT fibrosarcoma cells; HT-1080-NT fibrosarcoma viability, CellTiter-Glo ATP luminescence, 48 h; Potency, µM (top dose mostly 46.1 µM), without a hit: at the highest dose activity, negative = less viability, hits mostly cytotoxic; hit rate 1.6% among 360,000; AID 686970;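 further: NT is the 2HG producing partner of a matched IDH1 knockdown line; potency means the concentration at half of the fitted maximal effect; 0% = DMSO-treated cells and -100% = media-only wells without cells; nearly all actives have a fitted effect of over 55% in size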
#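 HT-1080-NT; 750 cells/well; 5% FBS RPMI; 48 h compound, 37 degrees C; CellTiter-Glo luminescence; curve fitting and curve-class assignment.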
# HT1080 IDH1KD tx: kills HT-1080 cells with IDH1 knockdown | HT-1080 IDH1 knockdown viability, ATP luminescence, 48 h | Potency, µM (top dose mostly 46.1 µM), for inactives: top-dose activity, negative = toxicity, usual class: cytotoxic | hit rate 2% among 360,000;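 further: potency means the concentration at half of the fitted maximal effect; 0% = DMSO wells and -100% = cell-free medium wells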
#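 HT-1080-IDH1KD cells (IDH1 knocked down), 750/well in RPMI with 5% FBS, treated with compound 48 h at 37 degrees C. Viability by CellTiter-Glo luminescence, normalised to DMSO and no-cell wells; concentration-response curves classed.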
# DT40 TDP1 CPT: DT40-hTDP1 cell growth loss with CPT; AID 686979; chicken DT40 Tdp1-/-;hTDP1 cells + 20 nM CPT, ATP luminescence, 48 h; Potency, µM (doses to about 46.2 µM), for inactives: at the top dose activity change, negative = growth inhibition, hits mostly inhibitors; hit rate 12% among 420,000; further: potency means the concentration at half of the fitted maximal effect; nearly all actives have a fitted effect of over 55% in size
#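 Chicken DT40 Tdp1-/- cells complemented with human TDP1, 400 cells/well, exposed to compounds plus 20 nM camptothecin for at least 48 h at 37 C; viability read as ATP content by CellTiter-Glo luminescence.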
# IL1B secr inh: blocks inflammasome-driven IL-1 beta release | hit rate 4.7% among 360,000 | activity change, % at 57.5 µM | AID 743279 | THP-1 LPS/ATP IL-1B secretion, AlphaLISA, 16 h; hits give low values; in the data active means activity change below about -50%; inconclusive means mostly about -30% to -49%
#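 THP-1 cells pretreated 1 hr with compounds (up to 57.5 uM final), then stimulated with LPS (250 ng/mL final) plus ATP (1.25 mM final); secreted IL-1B measured by AlphaLISA after 16 hr, decreased signal indicating inhibition.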
# 12-LOX inh: blocks human arachidonate 12S-lipoxygenase; P18054; purified 12hLO, xylenol orange hydroperoxide absorbance; Potency, µM (top dose mostly 108 µM), without a hit: top-dose activity change, negative = inhibition, actives largely listed as inhibitors; hit rate 1.1% among 580,000; AID 1671190; further: potency means the concentration at half of the fitted maximal effect
# Target sequence (P18054 whole entry, looked up): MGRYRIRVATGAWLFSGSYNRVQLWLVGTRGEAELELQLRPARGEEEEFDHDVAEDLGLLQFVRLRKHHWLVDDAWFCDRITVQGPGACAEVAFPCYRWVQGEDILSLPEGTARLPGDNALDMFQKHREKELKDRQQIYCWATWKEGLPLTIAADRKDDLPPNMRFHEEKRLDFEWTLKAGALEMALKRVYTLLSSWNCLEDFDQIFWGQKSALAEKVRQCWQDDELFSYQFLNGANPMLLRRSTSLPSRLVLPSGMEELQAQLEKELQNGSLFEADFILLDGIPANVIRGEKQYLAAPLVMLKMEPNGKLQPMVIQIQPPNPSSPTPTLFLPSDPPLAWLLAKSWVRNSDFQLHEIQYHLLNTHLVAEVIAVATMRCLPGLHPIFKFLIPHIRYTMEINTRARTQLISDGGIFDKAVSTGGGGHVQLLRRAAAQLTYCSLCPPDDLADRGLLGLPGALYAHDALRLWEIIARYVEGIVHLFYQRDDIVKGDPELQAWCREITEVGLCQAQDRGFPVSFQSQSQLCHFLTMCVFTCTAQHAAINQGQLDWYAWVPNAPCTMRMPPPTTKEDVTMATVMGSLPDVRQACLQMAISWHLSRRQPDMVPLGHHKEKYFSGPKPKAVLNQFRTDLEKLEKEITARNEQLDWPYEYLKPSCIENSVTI
#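 Purified human 12hLO (150 nM final) in 25 mM Hepes, 0.01% Triton X-100, pH 7.0 was preincubated 15 min at room temperature with compound. Then 40 uM arachidonic acid was added, 30 min. Hydroperoxide was read by Fe-XO absorbance ratio 573/405 nm.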
# Numbers without * were called inactive; u = inconclusive; x = no result shown; ! = a repeat was not active; [ ] = remark or other dose. Only a selection was taken, and hits are over-represented in it overall. Unless noted, the call rests on the fitted dose curve; in most records, active means well fitted curve in the direction sought with a large enough effect; inconclusive means small, poorly fitted or top-dose-only effect, or another doubt; inactive means no such curve, though single readings can be large; an effect the other way counts as inactive or inconclusive. Unless noted, on the % scale 0 is the no-effect control and ±100 the full control effect.
SMILES,TDP1 cell noCPT,HT1080-NT tox,HT1080 IDH1KD tx,DT40 TDP1 CPT,IL1B secr inh,12-LOX inh
COc1cccc(OCc2cc(/C=N/Nc3ccc(C(=O)O)cc3)ccc2OC)c1,21µM*,21µM*,u,21µM*,19,0%
O=C(O)CCCC(=O)Nc1ccc(C(=O)NCc2cccnc2)cc1,-6%,4%,5%,-4%,2,0%
Cc1ccsc1/C=N/NC(=O)c1ccc2ccccc2c1,18µM*,u,u,15µM*,-9,0%
CCOc1ccc(CCNC(=O)c2cccc(-n3c(C)nc4cccnc43)c2C)cc1,15µM*,x,x,21µM*,x,-16%
CN1CCN(CCOc2ccc(-c3ccccc3)cc2)CC1,u,-14%,-9%,u,-59*,u
COc1ccc(C(=O)N2CCc3ccc(C(=O)NCc4ccccc4OC)cc32)cc1,x,x,x,x,x,3%
CC[C@@]1(c2ccccc2OC)C(=O)N(C(=O)OC)N1C(=O)OC,u,-27%,-12%,u,-87*,x
CCOC(=O)c1ccc(NC(=O)Cc2coc3cc(C)cc(C)c23)cc1,18µM*,x,x,u,x,-15%
Cn1c(=O)n(CCc2ccccc2)c(=O)c2c1nc1n2CCCN1CCc1ccccc1,7.3µM*,23µM*,29µM*,12µM*,u,0%
CCOc1ncccc1C(=O)OCC(=O)Nc1nnc(-c2ccccc2)o1,23µM*,0%,-3%,u,9,-1%
Cc1noc(C)c1Cc1ccc(C(=O)N2CC(N(Cc3cccnc3)CC(C)C)C2)o1,x,x,x,x,x,22%
Clc1cccc[n+]1CCc1ccccc1,7%,x,x,-28%,x,x
CCOc1ccc(NCc2cccn2-c2nnc(N3CCC(C(=O)NCCCN4C(C)CCCC4C)CC3)s2)cc1 (centres undefined),u,u,u,u,-7,-4%
Cc1ccc(-c2noc(-c3ccccc3NC(=O)C3CC(=O)N(c4ccccc4C)C3)n2)cc1 (centres undefined),23µM*,x,x,18µM*,x,0%
Cc1ccccc1C1(CC(=O)N2CC3(C)CC2CC(C)(C)C3)CC(=O)N(Cc2cccnc2)C1=O (centres undefined),21µM*,x,x,-14%[9.04 µM],x,-5%
O=C1Nc2c(ccc(Cl)c2Cl)C(=O)C1(F)c1ccccc1 (centres undefined),-29%,-4%,-14%,-16%,-99*,u
CCc1ccc(-c2cc(C)no2)cc1S(=O)(=O)N1CCN(c2ccc(OC)cc2)CC1,u,u,u,21µM*,-2,-7%
C[C@H](NC(=O)c1[nH]cnc1C(=O)Nc1ccccc1)c1ccccc1,u,-13%,-14%,u,4,3%
O=C(N[C@@H]1COCC[C@@H]1OCc1ccccc1)c1n[nH]c2c1COCC2,x,x,x,x,x,23%
C#CCNC(=O)C[C@@H]1C[C@@]2(C(=O)OCC)CCC=C2N(Cc2ccc(Cl)cc2Cl)C1=O,23µM*,u,-17%,u,11,u
O=c1n(-c2ccncc2)nc2n1CCN(Cc1cccc3ccccc13)C2,x,x,x,x,x,-29%
Cc1cc(C(=O)NC(C)CCc2ccccc2)c2cccc(C)c2n1 (centres undefined),x,x,x,x,x,26%
O=C(NC1CCCCC1)[C@@H]1C[C@@H](O)CN1C1CCN(C(=O)c2ccc3ncccc3c2)CC1,x,x,x,x,x,51%
c1cn(-c2ncnc3ccc(-c4ccoc4)cc23)cn1,23µM*,x,x,18µM*,x,-30%
COC(=O)[C@]12CCCCC=C1N(Cc1cccc3ccccc13)C(=O)[C@H](CC(=O)NCc1ccc(C)o1)C2,21µM*,-28%,u,u,0,-39%
SMILES,TDP1 cell noCPT,HT1080-NT tox,HT1080 IDH1KD tx,DT40 TDP1 CPT,IL1B secr inh,12-LOX inh
CC(C)c1noc(-c2cn(C3CCN(C(=O)c4cccc5[nH]ccc45)CC3)nn2)n1,x,x,x,x,x,19%
COc1ccc(-c2nc(-c3nnn4c3COC(c3ccccc3Cl)C4)no2)cc1F (centres undefined),x,x,x,x,x,41%
COc1cc(/C=C/C(=O)Nc2cc(C(F)(F)F)ccc2Cl)cc(OC)c1OC,26µM*,-29%,u,u,-57*,0%
S=C(NNC(=S)Nc1ccccc1)Nc1ccccc1,3.3µM*,5%,4%,3.7µM*,u,u
O=C(COc1ccc(Cl)cc1)Nc1c(NC2CCCCC2)c2ccccc2oc1=O,x,x,x,x,x,7%
CCc1ccc(N(C(=O)c2snc(C(N)=O)c2N)C(C(=O)NCC2CCCO2)c2ccco2)cc1 (centres undefined),18µM*,-1%,0%,23µM*,-24,u
CC(C)N(CCNC(=O)c1n[nH]c(=O)c2ccccc12)C(C)C,x,x,x,x,x,0%
